Experimental data from paper PMC4336329 (PLoS ONE, 2015).
Screen size: about 310,000 compounds; about 14,000 (4.5%) showed an effect of 50% or more. The effect is printed as a negative number. Only a selection was taken, and strong results are over-represented in it overall.

Target: human ether-à-go-go-related gene (hERG) potassium channel (human, UniProt Q12809)
Assay: primary screen, population patch clamp on CHO cells stably expressing hERG; higher = less effect of the substance
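Note: peak tail current of the secondary pulse compared with the same well before compound.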

human ether-à-go-go-related gene (hERG) potassium channel, sequence (Q12809 whole entry, looked up): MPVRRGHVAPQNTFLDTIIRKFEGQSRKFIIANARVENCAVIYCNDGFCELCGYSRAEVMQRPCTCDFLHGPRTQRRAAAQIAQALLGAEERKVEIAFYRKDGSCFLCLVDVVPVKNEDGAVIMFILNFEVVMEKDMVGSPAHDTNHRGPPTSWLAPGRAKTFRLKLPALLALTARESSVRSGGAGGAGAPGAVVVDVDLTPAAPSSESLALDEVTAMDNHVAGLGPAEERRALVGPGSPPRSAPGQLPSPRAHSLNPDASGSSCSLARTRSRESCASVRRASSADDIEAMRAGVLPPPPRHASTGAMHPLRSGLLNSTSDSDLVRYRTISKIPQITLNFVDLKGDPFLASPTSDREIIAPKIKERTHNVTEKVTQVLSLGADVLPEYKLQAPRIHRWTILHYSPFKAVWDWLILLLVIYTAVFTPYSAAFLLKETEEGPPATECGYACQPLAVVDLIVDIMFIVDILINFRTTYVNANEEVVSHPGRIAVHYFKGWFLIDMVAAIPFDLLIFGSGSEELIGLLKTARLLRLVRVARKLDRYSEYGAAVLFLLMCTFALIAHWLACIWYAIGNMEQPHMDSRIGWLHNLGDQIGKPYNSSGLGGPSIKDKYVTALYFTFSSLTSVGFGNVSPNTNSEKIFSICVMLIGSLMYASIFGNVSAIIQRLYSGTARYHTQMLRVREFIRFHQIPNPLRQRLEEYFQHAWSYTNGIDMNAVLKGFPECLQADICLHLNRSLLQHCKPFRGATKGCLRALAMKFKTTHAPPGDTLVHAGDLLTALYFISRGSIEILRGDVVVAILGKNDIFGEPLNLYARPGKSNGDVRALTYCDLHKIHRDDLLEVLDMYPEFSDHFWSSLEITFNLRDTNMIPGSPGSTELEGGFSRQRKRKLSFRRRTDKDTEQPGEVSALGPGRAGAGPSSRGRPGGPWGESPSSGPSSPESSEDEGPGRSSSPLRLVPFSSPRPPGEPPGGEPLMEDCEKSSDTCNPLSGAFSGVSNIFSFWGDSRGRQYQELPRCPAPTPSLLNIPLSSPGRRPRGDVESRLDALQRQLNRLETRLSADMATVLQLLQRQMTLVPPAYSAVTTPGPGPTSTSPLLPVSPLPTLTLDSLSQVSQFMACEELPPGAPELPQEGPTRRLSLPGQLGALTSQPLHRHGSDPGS

Structure (SMILES) | hERG current change (%, negative = inhibition) at 10uM
O=C(Nc1ccc(Cl)cn1)c1ccc(Br)c(S(=O)(=O)N2CCCCC2)c1 | 18.7%
CCOc1ccc(S(=O)(=O)N2CCN(CN3C(=O)CC4(CCCC4)C3=O)CC2)cc1 | -8.79%
Cc1ccccc1-c1nc(CN2CCN(C(=O)c3ccco3)CC2)c(C)o1 | -5.18%
COc1ccc(-c2c[n+](CC(=O)OC3CC(C)CCC3C(C)C)c3n2CCC3)cc1.[Cl-] (stereo not shown) | -69.3%
COc1ccc(C2=NNC(c3ccco3)=Nc3ccc(F)cc32)cc1 | -10.8%
CCn1c(SCC(=O)N/N=C/C=C/c2ccco2)nnc1-c1ccccc1 | -34.7%
O=C(Nc1ccc(Cl)cc1C(=O)c1ccccc1)c1ccccc1 | 3.76%
CC(=O)Nc1ccc2nc(NC(=O)C(Cl)(Cl)Cl)sc2c1 | 31.1%
Oc1ccccc1C1=Nc2ncnn2C(c2ccccc2)C1 (stereo not shown) | -16.6%
Clc1ccc2c(c1)-c1nnc(Br)n1-c1ccccc1S2 | -52.5%
COc1cc(/C=C2\C(=N)N3N=C(C)SC3=NC2=O)cc(OC)c1OCCOc1ccccc1C | 30.7%
COC(=O)c1cc(Br)c(=O)n(CCc2ccc(F)cc2)c1 | -24.9%
COc1ccc(C(=O)NC(=S)Nc2ccc(S(=O)(=O)Nc3cc(OC)ncn3)cc2)cc1 | 15.4%
O=[N+]([O-])c1ccc(C(O)C[n+]2ccccc2)cc1.[I-] (stereo not shown) | 12%
OCC(Br)CBr (stereo not shown) | 23%
COc1ccc(NS(=O)(=O)c2cccc(C(=O)NCC3(N4CCCCC4)CCCCC3)c2)cc1 | -55.4%
CCN(CC(=O)Nc1cc(OC)ccc1OC)Cc1nc2ccccc2c(=O)[nH]1 | -8.33%
Cc1ccc2c(c1)nnn2C1CCN(CC(=O)NCc2ccccc2F)CC1 | -59.9%
Cc1cc(C)cc(NC(=O)C2CCCN(S(=O)(=O)c3c(C)noc3C)C2)c1 (stereo not shown) | -4.34%
Cc1ccc(NC(=O)CSCC(=O)Nc2ccccc2N2CCCC2)cc1 | -13.6%
CC(C)NCc1cc(Br)ccc1OCc1ccccc1.Cl | -61.8%
O=C(c1ccccc1)N1CCN(Cc2cccc(Oc3ccccc3)c2)CC1 | -50.1%

Structure (SMILES) | hERG current change (%, negative = inhibition) at 10uM
O=C(NC1CCCN(Cc2ccc(Cl)cc2)C1)c1c(F)cccc1F (stereo not shown) | -15.7%
CCOC(=O)Cc1csc(NC(=O)CCCN2C(=O)c3ccccc3C2=O)n1 | 12.2%
CCc1noc(C)c1C(=O)NNC(=O)c1ccccc1F | 21%
CCOc1ncccc1C(=O)Nc1cccc(S(=O)(=O)N2CCCCC2)c1 | -7.03%
COc1ccccc1N(CC(=O)NC1CCCC1)S(=O)(=O)c1ccc(C)cc1 | -5.82%
CCC(=O)N1CCN(c2ccc(Cl)cc2NC(=O)c2ccc([N+](=O)[O-])o2)CC1 | -21%
O=C(c1sccc1-c1ccccc1)N1CCN(S(=O)(=O)c2ccccc2F)CC1 | -49.3%
O=C(CNC1CCCC1)Nc1ccc(S(=O)(=O)N2CCCCC2)cc1 | -0.797%
O=C(c1c(F)cccc1F)N1CCC(n2nnc3cc(C(F)(F)F)ccc32)CC1 | -21.4%
O=Cc1cc([N+](=O)[O-])ccc1N1CCOCC1 | -19.3%
COc1ccc(-c2cc(=O)oc3cc(OCC(=O)NCc4ccccn4)ccc23)cc1 | -6.52%
COc1cc(NC(=O)c2c(F)c(F)c(OC)c(F)c2F)ccc1NC(=O)c1cccs1 | 11.2%
O=C(/C=C/c1cccc([N+](=O)[O-])c1)N1CCN(Cc2ccccc2)CC1 | -47.5%
CCCCN=C1SC(C(=O)Nc2sc3c(c2C(=O)OC)CCC3)C(N)=C1C(=O)N1CCOCC1 (stereo not shown) | -1.11%
CCN(CC)CCn1c(=S)[nH]c2cc(Cl)ccc2c1=O | -63.2%
COc1cccc(NC(=O)CSc2nnc3c(n2)[nH]c2ccc(C)cc23)c1 | 8.36%
CN1CCC(CO)(Cc2ccccc2)CC1 | 16.2%
Br.COc1ccc(OCC(=O)NN2Cc3ccccc3C2=N)cc1 | -18.1%
Cc1c(NP(=O)(C(C)(C)C)C(C)(C)C)c(=O)n(-c2ccccc2)n1C | 26.4%
C=CCSc1ncccc1C(=O)NCCc1ccc(Cl)cc1 | 6.54%
Cc1cc(C)c(C(=O)OCCNC(=O)c2cccnc2)cc1C | -17.3%
CCOC(=O)c1[nH]c2ccccc2c1N=CN(C)C | -28.9%

Structure (SMILES) | hERG current change (%, negative = inhibition) at 10uM
Clc1ccc(-n2cccc2CN2CCc3c([nH]c4ccccc34)C2c2ccccn2)nc1 (stereo not shown) | -77%
CCN(CCCNC(=O)CSc1cc(=O)n(C)c2cc(Cl)ccc12)Cc1ccccc1 | -58.8%
Cc1ccc2c(c1)N(Cc1ccc3c(c1)OCO3)C(=O)C(C)O2 (stereo not shown) | -13.5%
COc1ccc(C(=O)NNC(=O)CN2CCC(n3nnc4cc(F)ccc43)CC2)cc1 | -18.4%
CCOc1ccc(C(=O)N2CCN(c3ccccc3)CC2)cc1 | -36.3%
O=C(CNc1cccc(S(=O)(=O)N2CCCCCC2)c1)Nc1cccc([N+](=O)[O-])c1 | -71.9%
Cc1ccc(N/N=C(\C#N)C(=N)N2CCCCC2)cc1 | -47.7%
CC(C)OC(=O)CSc1nnc2c(n1)[nH]c1ccc(F)cc12 | 8.22%
CCC(=O)Nc1nc2ccc(NC(=O)c3cc(OC)c(OC)c(OC)c3)cc2s1 | -9.76%
Cc1cc(C)cc(OCC(O)CN2CCN(Cc3ccc4c(c3)OCO4)CC2)c1.Cl (stereo not shown) | -76%
COc1ccc(S(=O)(=O)N2CCOCC2)cc1C(=O)N(C)Cc1ccccc1F | -37.8%
CCNS(=O)(=O)c1ccc(CCC(=O)NCCC2=CCCCC2)cc1 | -23.6%
O=C(NCCN1CCCCC1)/C(=N\O)c1ccccc1 | 5.35%
COCCN=c1scc(-c2ccccc2)n1/N=C/c1c[nH]c2ccccc12 | 18.7%
O=C(Nc1cccc(Cl)c1)c1cc([N+](=O)[O-])ccc1N1CCN(CCO)CC1 | -53%
CC(C)OCCCn1c(=NC(=O)c2ccncc2)c(C#N)cc2c(=O)n3ccccc3nc21 | -74.2%
CC(C)Oc1ccc(CN2CCCC(CO)(Cc3ccccc3)C2)cc1CO (stereo not shown) | -43.1%
CCc1cc(C(=O)N2CCN(c3ncc(C(F)(F)F)cc3Cl)CC2)sc1C | -3.1%
COc1ccc(CNC(=O)CCSCc2ccc(C)cc2)cc1 | -16.2%
Cc1cnc2cc(Cl)c(Cl)cc2n1 | 18.2%
O=C(NCc1cccc(Cl)c1)c1ccc(CS(=O)Cc2ccccc2Cl)o1 (stereo not shown) | -3.52%
COc1cccc(NC(=S)N/N=C2\CC(C)(C)Oc3ccc(O)cc32)c1 | 3.3%

Structure (SMILES) | hERG current change (%, negative = inhibition) at 10uM
O=C(c1cc(F)c(F)cc1Cl)N1CCN(c2ccc([N+](=O)[O-])c3ncccc23)CC1 | -67.4%
COc1ccc(NC(NC(=O)c2cccnc2)C(Cl)(Cl)Cl)cc1 (stereo not shown) | 29.3%
CN1C2CCC1CC(NC(=O)CSc1ccc(Cl)cc1)C2 (stereo not shown) | -8.94%
CC(C)CCN1CCN(CCCn2cccn2)CC1CCO (stereo not shown) | -6.72%
CC1CN(S(=O)(=O)c2ccc(C(=O)N(CCCN(C)C)c3nc4cc5c(cc4s3)OCCO5)cc2)CC(C)O1.Cl (stereo not shown) | -28.8%
COc1ccccc1CN1CCN(Cc2ccc(Cl)cc2)CC1.O=C(O)C(=O)O | -62.5%
Br.CCCCCCCCCCn1c2c(c(=N)c3c1CCC3)CCC2 | -78.9%
Cc1c(C=O)c2ccccc2n1Cc1ccc([N+](=O)[O-])cc1 | -78.1%
CC(Sc1nnc(COc2ccc(Cl)cc2)n1Cc1ccccc1)C(=O)O (stereo not shown) | 3.06%
Nc1c(C(=O)c2ccccc2)sc2nsc(SCCN3CCCC3)c12 | -38.2%
CCOc1ccc(CN2CCNC(=O)C2CC(=O)NCCCC2CCCC2)cc1 (stereo not shown) | -34.1%
CC(Nc1ccccc1CO)C(=O)Nc1cccc(Cl)c1Cl (stereo not shown) | 5.35%
CC1(C)CC2(CC(c3ccccc3)Oc3cc(O)ccc32)NC(=O)N1 (stereo not shown) | 3.54%
COc1ccc(C(=O)c2c[nH]c(C(=O)NCCCn3ccnc3)c2)cc1 | 0.775%
COc1cnc(-c2ccccn2)nc1Oc1ccc(C(C)(C)C)cc1 | -2.72%
O=c1[nH]cc(NCCNc2ncc(C(F)(F)F)cc2Cl)c(=O)[nH]1 | 3.6%
Cn1c(-c2ccccc2)cc2ccccc21 | 9.39%
Cc1ccc(C(=O)OCC(=O)Nc2ccc(C(N)=O)cc2)s1 | 10.1%
COc1ccccc1C(=O)NCC(=O)OCC(=O)c1ccc2c(c1)-c1ccccc1C2 | -0.208%
Cc1c(N/C(=N/S(=O)(=O)c2ccc(F)cc2)c2ccccc2)c(=O)n(-c2ccccc2)n1C | 0.39%
C=CCc1cc(OC)ccc1OCCOCCN1CCc2ccccc2C1.O=C(O)C(=O)O | -71%
CCCCC(CC)C(=O)Nc1cc(C(=O)NCc2ccc(C)cc2)ccc1N1CCC2(CC1)CC(c1cccc(Br)c1)=NO2 (stereo not shown) | 17.6%
